Assay outcomes as filed in PubChem BioAssay.
NS1 function inh: blocks influenza NS1 protein function. Potency, µM (titrated, usually from 46.1 µM), inactives show at the highest dose activity, positive = more growth. 270,000 tested, 0.4% active. AID 2326; calls by dose curve; further: potency means the concentration at half of the fitted maximal effect; actives are rising curves; nearly all actives have a fitted effect of over 50% in size
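OD600 was taken as the measure of yeast growth restored by compound in an NS1-expressing S. cerevisiae strain. Cells had been washed out of glucose medium and diluted 1:100 into galactose -URA medium, pH 6.0.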
AmpC inh no detg: AmpC beta-lactamase inhibition without detergent. P00811. AmpC nitrocefin hydrolysis, absorbance 480 nm, 0.0001% Triton. Potency, µM (titrated, usually from 57.1 µM), for the others: at the highest dose activity change, negative = inhibition, usual class: inhibitors. 330,000 tested, 0.52% active;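 further: potency means the concentration at half of the fitted maximal effect; plate controls were no compound for no effect and no enzyme for full effect; nearly all actives have a fitted effect of over 20% in size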
Target sequence (P00811 whole entry, looked up): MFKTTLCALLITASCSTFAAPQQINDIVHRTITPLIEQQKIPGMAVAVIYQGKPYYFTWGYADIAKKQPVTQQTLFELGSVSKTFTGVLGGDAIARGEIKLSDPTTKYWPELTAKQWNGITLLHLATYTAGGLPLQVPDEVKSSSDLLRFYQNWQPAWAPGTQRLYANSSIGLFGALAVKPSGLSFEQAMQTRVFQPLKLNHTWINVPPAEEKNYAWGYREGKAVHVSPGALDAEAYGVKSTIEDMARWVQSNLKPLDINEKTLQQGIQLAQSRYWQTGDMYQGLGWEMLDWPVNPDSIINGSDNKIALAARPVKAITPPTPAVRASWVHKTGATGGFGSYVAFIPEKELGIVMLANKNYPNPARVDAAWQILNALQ
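AmpC (5.3 nM in the dispensed reagent) in 20 mM phosphate pH 7.0 with 0.01% (detergent screen) or 0.0001% Triton X-100 was preincubated with compounds for 15 min at room temperature. Nitrocefin was then added from an 800 uM solution, and hydrolysis was followed at 480 nm.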
AmpC detergent: inhibitors of E. coli AmpC beta-lactamase with detergent; AmpC hydrolysis of nitrocefin, absorbance 480 nm, 0.01% Triton; Potency, µM (doses to about 114 µM), for inactives: at the highest dose activity change, negative = inhibition, most hits filed as inhibitors; 370,000 tested, 0.041% active; AID 485294;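 further: potency means the concentration at half of the fitted maximal effect; 0% = no-compound wells and -100% = no-enzyme wells; nearly all actives have a fitted effect of over 25% in size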
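AmpC (5.3 nM in the dispensed reagent) in 20 mM phosphate pH 7.0 with 0.01% (detergent screen) or 0.0001% Triton X-100 was preincubated with compounds for 15 min at room temperature. Nitrocefin was then added from an 800 uM solution, and hydrolysis was followed at 480 nm.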
Shiga toxin inh: Shiga toxin inhibition. 290,000 tested, 9.2% active. Vero cells, Shiga toxin protein synthesis inhibition reporter. inhibition, % at 38.7 µM. AID 2315; in the data active means inhibition mostly above about 28%, no sharp cut-off; inactive means mostly below about 43%; further: 0% is about no effect
Cycloheximide cs: counter-screen hit for Shiga toxin inhibitors, cycloheximide | cell reporter, cycloheximide protein synthesis inhibition counterscreen | max response, % | 300,000 tested, 12% active; in the data active means max response mostly above about 13%, no sharp cut-off; inactive means mostly below about 14%; further: read at 38.3 µM for the half of the compounds with a filed dose; 0% is about no effect
Starred values were filed as active, the others as inactive; ? = inconclusive; . = not tested or not shown; + = active, no number; [ ] = another dose, or the depositor's remark. This excerpt belongs to a sample that is enriched for hits. Unless noted, the call rests on the fitted dose curve; in most records, active means well fitted curve in the direction sought with a large enough effect; inconclusive means small, poorly fitted or top-dose-only effect, or another doubt; inactive means no such curve, though single readings can be large; an effect the other way counts as inactive or inconclusive.

SMILES | NS1 function inh | AmpC inh no detg | AmpC detergent | Shiga toxin inh | Cycloheximide cs
COc1ccc(N(C)S(=O)(=O)c2cccc(C(=O)NC3CCCCCC3)c2)cc1 | . | -14% | -9% | 3 | -1
O=C(NCc1ccccc1Cl)c1ccc2c(c1)OCO2 | -18% | -22% | 3% | 32* | 18*
O=C(NCC1CCCO1)c1cc(-c2ccc(F)cc2)no1 (stereo not given) | -13% | -11% | -14% | 97* | 45*
O=C(O)c1ccc(Cl)c(NC(=S)NC(=O)c2ccccc2[N+](=O)[O-])c1 | . | -27% | 3% | -8 | 1
COc1cc(/C=C/C(=O)O)cc(S(=O)(=O)N(CC(C)C)CC(C)C)c1OC | . | -34% | -2% | 4 | -2
Cc1cccc(-n2ncc3c(NNC(=O)c4ccco4)ncnc32)c1 | 0% | -23% | -13% | 3 | 20*
CC(C)(C)OC(=O)N1O[C@H]2CC1[C@@H]1[C@@H]2N=NN1CCc1ccncc1 | . | -17% | . | . | .
Oc1ccc(CNc2cccc(F)c2F)c2cccnc12 | . | -19% | -10% | . | .
CCn1c(SCc2ccccc2)nnc1-c1nonc1NC(C)=O | . | . | -1% | . | .
O=C(NCc1ccccc1)c1cc2ccccc2oc1=O | -6% | -20% | -5% | 44* | 50*
COc1ccccc1CNS(=O)(=O)c1c(C)nc2sccn2c1=O | 22% | -9% | -14% | -4 | 1
CC1CC(C)CN(c2ccc([N+](=O)[O-])nc2)C1 (stereo not given) | . | -15% | 3% | 28 | 17*
COc1cccc(/C=C2\SC(=S)N(CCCC(=O)Nc3ccc(C(=O)O)cc3)C2=O)c1 | 9% | -44% | 4% | 11 | 17
CCOc1ccc(-c2nc3c(C#N)c[nH]n3c2NC2CCCCC2)cc1 | . | . | 8% | . | .
Cn1c2ccccc2c2cc(C(=O)N3CCN(CCO)CC3)sc21 | 22% | 31% | 2% | 14 | 14*
Cc1ccc(CC(=O)Nc2nc3c(s2)CCCC3)cc1 | -8% | -31% | -2% | 46 | 26
CN(CC(=O)NCCCc1ccccc1)Cc1ccc(Br)cc1 | -10% | 69% | 0% | -3 | -4
CC(C)OC(=O)c1cccc2c1C(=O)c1ccccc1-2 | -8% | -14% | -6% | 74* | 38*
Cc1c(NC(=S)NC(=O)c2cccc(Br)c2)c(=O)n(-c2ccccc2)n1C | 4% | -3% | -7% | -6 | -1
O=C(Nc1ccccc1F)Oc1cccc(OC(=O)Nc2ccccc2F)c1 | -30% | -8% | -14% | 101* | 45*
CCOc1ccc(-c2nc(Cn3c(=O)cc(-c4ccccc4)c4c(C)nn(C)c43)c(C)o2)cc1OC | . | . | 12% | . | .
CN(CCCS(=O)(=O)[O-])c1ccc(/C=C/c2ccc3ccccc3[n+]2C)cc1 | -1% | 0% | 0% | 19 | 8
Cc1nc(N2CCN(c3ccccn3)CC2)c2c(C)c(C(=O)N3CCN(c4cccc(Cl)c4)CC3)sc2n1 | 15% | -1% | -6% | -11 | 8
COc1cccc(OCc2ccc(C(=O)NCC3CCCO3)cc2)c1 (stereo not given) | -16% | 17% | -7% | 37* | 28*
CC1=NN(C(N)=S)C(=O)C1N=Nc1cccc2ccccc12 (stereo not given) | -35% | -26% | 1% | 25 | 13
SMILES | NS1 function inh | AmpC inh no detg | AmpC detergent | Shiga toxin inh | Cycloheximide cs
Cc1cc(C(=O)CSc2nnc(-c3ccccc3F)o2)c(C)n1Cc1cccs1 | -3% | -15% | -11% | 32 | 19*
CCOCCCNC(=O)C1CCCN(c2ncnc3onc(C)c23)C1 (stereo not given) | . | . | 20% | . | .
CCN(CC)S(=O)(=O)c1cc(NC(=O)c2n[nH]c(=O)c3ccccc23)ccc1C | 4% | -8% | 3% | 37 | 21*
COc1ccc(C(=O)Nc2cc(-c3ccccc3)nn2-c2ccccc2)cc1 | . | . | -4% | . | .
O=C1NC(=O)N(c2ccc3c(c2)OCO3)C(=O)/C1=C/c1cccs1 | . | -11% | 3% | 49* | 1
C(=N\Nc1ccccn1)/c1ccc(N2CCOCC2)cc1 | -3% | -7% | 1% | 71 | 47*
Oc1ccc(Cl)cc1-c1cc(-c2ccccc2Cl)[nH]n1 | -5% | -32% | -1% | 52* | 23*
COc1cccc(CN2CCSCC2)c1 | -4% | -19% | ? | -7 | -8
O=C(/C=C/c1ccccc1)Nc1ccc(Cl)cn1 | 0% | -26% | 0% | 112* | 33*
CCCc1cc(=O)n2[nH]c(-c3ccccc3)cc2n1 | -2% | -14% | -7% | 70* | 30
Cc1cc(NC(=O)CCN2C(=O)C3C4CCC(C4)C3C2=O)cc(C)c1Br (stereo not given) | -5% | 100% | -13% | 12 | 6
Cc1c(C(=O)OC2CCCC2C)[nH]c2c1C(=O)CCC2 (stereo not given) | -121% | -16% | -11% | 64* | 48*
O=C(CCCN1C(=O)CCC1=O)Nc1ccc2c(c1)OCO2 | 1% | -20% | ? | 53* | 11
O=C(/C=C/Nc1cccc(C(F)(F)F)c1)c1ccco1 | -6% | -24% | 1% | 80* | 39*
CN1/C(=C\C(=O)COc2ccc3c(c2)OCO3)C(C)(C)c2ccccc21 | -44% | -36% | -8% | 11 | 11*
O=C1NC(=O)N(c2ccc3c(c2)OCO3)C(=O)/C1=C/c1ccsc1 | . | -16%[11.4 µM] | ? | -9 | 9
CCC1=[N+](CC(=O)c2ccc(C)cc2)CCn2c(C)ccc21 | 0% | 8% | -11% | 13 | 23*
N/C(=N\OC(=O)c1cccs1)c1cccnc1 | 6% | -10% | 3% | 43* | 40*
CC(C)c1ccc(NC(=O)N2CCc3ccccc3C2)cc1 | . | -32% | -1% | 96* | 42*
COC(=O)CCc1nc2c(C#N)c(-c3ccc(Cl)cc3)ccn2n1 | . | 3% | -11% | -10 | -1
COc1ccc(OC)c(C2C(C(=O)c3cccs3)=C(O)C(=O)N2c2cc(C)on2)c1 (stereo not given) | ? | -7% | -2% | 90* | 35*
Cc1ccc(Cl)cc1NC(=O)c1ccc(-c2nc(CSc3ccccc3)c(C)o2)cc1 | . | . | 14% | . | .
c1cc(Nc2ncnc3sccc23)cc(-c2nnc3n2CCCCC3)c1 | 4% | -17% | -13% | 16 | 13
O=C(NCC1COc2ccccc2O1)c1ccc(NC(=O)C2CCCO2)cc1 (stereo not given) | -11% | -10% | 1% | 37* | 15*
O/N=C\c1cnc(N2CCN(c3ccccc3)CC2)s1 | -32% | -26% | -1% | 68* | 42*
O=C(O)CCC(=O)c1ccc(Cl)cc1 | 3% | . | . | . | .
COc1cc(C2c3c(oc4ccc(F)cc4c3=O)C(=O)N2c2nc(C)c(C)s2)cc(OC)c1OC (stereo not given) | . | . | 4% | . | .
Cc1cccc2sc(NC(=O)CNS(=O)(=O)c3ccc(Br)s3)nc12 | 3% | -44% | 1% | -12 | -2
O=C(Nc1nc(=O)c2ccccc2s1)c1ccc(F)cc1 | -4% | -11% | -6% | 50* | 15*
COc1ccc2c(c1)sc1ncc(C(=O)NCc3cccc(C)c3)c(=O)n12 | . | . | 17% | . | .
